In article PMC7819943, “Rice protein-binding microarrays: a tool to detect cis-acting elements near promoter regions in rice” one finds binding signal data, which are given here for 42 sequences.

In all, about 68,000 sequences were measured (“fluorescence intensity (a.u.)”: median about 9,100, highest 2% from about 16,000 on). Shown is part of a subset that was picked to be rich in the highest values.

Sequence of OsWRKY34 (Q0JBA9 entry or part of it): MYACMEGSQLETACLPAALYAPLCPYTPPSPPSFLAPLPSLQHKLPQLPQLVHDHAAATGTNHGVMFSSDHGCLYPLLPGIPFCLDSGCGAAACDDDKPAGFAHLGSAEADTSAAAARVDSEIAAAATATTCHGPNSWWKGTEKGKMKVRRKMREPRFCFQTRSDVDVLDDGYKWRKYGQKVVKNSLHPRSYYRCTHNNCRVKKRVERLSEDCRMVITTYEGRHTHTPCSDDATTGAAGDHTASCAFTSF

For the assay, the target named is OsWRKY34 (Oryza sativa, UniProt Q0JBA9 1-250). Kind of assay: protein-binding microarray (RPBM); PBS, 2% BSA, 51.3 ng/ul salmon testes DNA, 50 uM zinc acetate, 200 nM TF, 25 C, 1 h; high values mean tight binding. Particulars: protein: recombinant; tags: N-terminal polyhistidine and DsRed monomer fusion (pET32a); label: CyDye5-dUTP incorporated in the synthesized complementary strand; 3' TTTTT single-stranded linker to array surface; dsDNA, one strand shown. The gist of the method:
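Transcription factors, each fused N-terminally to a polyhistidine tag and DsRed, were expressed in E. coli BL21-CodonPlus and purified on Ni–NTA. A custom Agilent array was made double-stranded by primer extension with Cy5-dUTP and blocked with 2% BSA. It was incubated with 200 nM protein in PBS, 2% BSA, salmon testes DNA and 50 µM zinc acetate at 25 °C for 1 h, then washed. The binding signal is per-feature fluorescence intensity (arbitrary units) read on an Axon 4000B scanner.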
For the sequence “CCCACCTCGCTGTCGTTTCTTCCTCTGGCTGGTCGCGTTGCGGAGTCACCTAGTGCAG”, the binding signal is 12700 fluorescence intensity (a.u.).

Take “AATACTCCCTCCGTTTCGAAATATTTGACGCCGTTGACTTCGGAGTCACCTAGTGCAG”: the binding signal is 12400 fluorescence intensity (a.u.).

As for “CCGCATCCTTCTTGGACTTCTGTTTTGTTGTTGGCCATGGCGGAGTCACCTAGTGCAG”, the binding signal was 11100 fluorescence intensity (a.u.).

“TCTTCGGTTTACTTATGTCCTGGCTGGTTGGGAGGGGACACGGAGTCACCTAGTGCAG”: the binding signal was 19100 fluorescence intensity (a.u.).

On to “GACCTTTACTTTTTCATCCTACCTAAATGCATATTCCAATCGGAGTCACCTAGTGCAG”, for which the binding signal is 9320 fluorescence intensity (a.u.).

Consider “CACCATTGGGATGGGTGCCTATTTCTTGGAGACCGTTGACCGGAGTCACCTAGTGCAG”, for which the binding signal was 17300 fluorescence intensity (a.u.).

Consider “TCCGTTTCGTTTTATTTGACACCGTTGACTTTTTAGCACACGGAGTCACCTAGTGCAG”, for which the binding signal was 19500 fluorescence intensity (a.u.).

On to “GCGGATTTCCTTTCTAAACGTGCCAACGATGTGTTCTTGTCGGAGTCACCTAGTGCAG”, for which the binding signal was 8250 fluorescence intensity (a.u.).

Take “CTACACTGTCTTGCTCGCTCATTGTCTCTCTCTGCATTTGCGGAGTCACCTAGTGCAG”: the binding signal was 8580 fluorescence intensity (a.u.).

“GCTCGCCGCGTGCTCTCGTCATCCATCCGACCCACGCCCGCGGAGTCACCTAGTGCAG”: the binding signal is 11000 fluorescence intensity (a.u.).

As for “GTCTTCCCCTAGCGCCGCCGCCTCCACCTCCGCCGCCGTCCGGAGTCACCTAGTGCAG”, the binding signal was 8700 fluorescence intensity (a.u.).

Regarding “TTCGTGGTTTCGTTCAGCTTGATTTCGCTTGACACATCGACGGAGTCACCTAGTGCAG”, the binding signal is 9110 fluorescence intensity (a.u.).

On to “GAGCTTATAGGGTGGGTTGTGTCCATGGAGTAACTATTATCGGAGTCACCTAGTGCAG”, for which the binding signal was 18600 fluorescence intensity (a.u.).

For “GGTCCGGCGGAAGTAGGGGCGGAAGTGCGGGCGGGAGATGCGGAGTCACCTAGTGCAG”, the binding signal is 9700 fluorescence intensity (a.u.).

Take “ATATTTTTTCTGTGTTTTGCAATCTTCTATTTTACACTTTCGGAGTCACCTAGTGCAG”: the binding signal is 11200 fluorescence intensity (a.u.).

Consider “ACTGTGATACATTCTACATAATTTATTCATTTATTTGCATCGGAGTCACCTAGTGCAG”, for which the binding signal is 8900 fluorescence intensity (a.u.).

Consider “CATCCAAATAGGTTCTTTTAGTTCAATTTTGGGGCAGTTTCGGAGTCACCTAGTGCAG”, for which the binding signal is 9920 fluorescence intensity (a.u.).

Turning to “CCTTAACACTTAATCCATGTGATGCATCTGTCATGCAACTCGGAGTCACCTAGTGCAG”, the binding signal was 8250 fluorescence intensity (a.u.).

Consider “GCTTTTCTCTTCCTTTTCGCTCGCTCTCAAGGCCCATAACCGGAGTCACCTAGTGCAG”, for which the binding signal was 9530 fluorescence intensity (a.u.).

For the sequence “GCAATTTGCCTCTTTGTTCCTCATAGTCCAGACACAATTCCGGAGTCACCTAGTGCAG”, the binding signal was 9840 fluorescence intensity (a.u.).

Regarding “GGTTTTCCCTGGATGCCGAGAGGGTTTGGGTGCGCGCCGCCGGAGTCACCTAGTGCAG”, the binding signal was 8910 fluorescence intensity (a.u.).

Regarding “GAGTGCCATTGAATCCTTCTGTTGCGTTGACCACCAAATGCGGAGTCACCTAGTGCAG”, the binding signal is 16500 fluorescence intensity (a.u.).

“CATGCGGGGCGCGGGCGGCGGTGCAGGGCGGGGTGCGGCCCGGAGTCACCTAGTGCAG”: the binding signal was 8730 fluorescence intensity (a.u.).

Take “TATTTGTCATTCGCTGTCTATGACATATGAGCCCTCATGTCGGAGTCACCTAGTGCAG”: the binding signal is 8280 fluorescence intensity (a.u.).

Regarding “GTCATCCTGTTTCACTGCTAGCTCTCCCTAAATTTTGAAACGGAGTCACCTAGTGCAG”, the binding signal was 8490 fluorescence intensity (a.u.).

As for “AAGCGGGGATTTTATGTGGGCAGTGGGTTTTCTTCTTAAACGGAGTCACCTAGTGCAG”, the binding signal was 19300 fluorescence intensity (a.u.).

Consider “CACTCTGCAGCTCTGCTCGTTTTGCACACGGGTGACTCGTCGGAGTCACCTAGTGCAG”, for which the binding signal is 9700 fluorescence intensity (a.u.).

As for “GCCATCAAGCTACGCCATTCAGCATTGCAACGACGACGTCCGGAGTCACCTAGTGCAG”, the binding signal was 64300 fluorescence intensity (a.u.).

On to “CCCATTCTAGATATTAACTACTAATCTGACTCTATTTTTTCGGAGTCACCTAGTGCAG”, for which the binding signal was 8880 fluorescence intensity (a.u.).

Regarding “CACTAGGTGAGCAATTTTGTTACCACGTCCATGTGCTGATCGGAGTCACCTAGTGCAG”, the binding signal is 8810 fluorescence intensity (a.u.).

On to “CGCGGGGAGGGAGGGAGGGAAGGAGAGGAGGAAGAGGATGCGGAGTCACCTAGTGCAG”, for which the binding signal was 9410 fluorescence intensity (a.u.).

As to “AGTACTCCTCCGTTCTAAATTAGATGTCGTTTTGATTTTTCGGAGTCACCTAGTGCAG”, the binding signal was 8570 fluorescence intensity (a.u.).

“ATCCTGTATCGTCCAGAATGCTTCTTCCATCCTAATCACCCGGAGTCACCTAGTGCAG”: the binding signal is 9220 fluorescence intensity (a.u.).

Turning to “TTGGTCGCATTTCGGGTGGTGGTGGTGGTGGTGGTGGTGGCGGAGTCACCTAGTGCAG”, the binding signal is 13200 fluorescence intensity (a.u.).

With “AACCTCTCATTTAATAAGATTCATCACAGTCTTTTTTTTTCGGAGTCACCTAGTGCAG”, the binding signal is 9990 fluorescence intensity (a.u.).

As to “CATCCGTATGATTCGACTTTTTTTTCACGTTGATTTTATACGGAGTCACCTAGTGCAG”, the binding signal is 9050 fluorescence intensity (a.u.).

For “TTCTTCTTGGTGGTGGTGGGGCCTGGAAACTATGTGACTTCGGAGTCACCTAGTGCAG”, the binding signal is 18200 fluorescence intensity (a.u.).

Consider “TCCATCATCGTCGTCTCTGTGTGTGTCTGTGTGTGTGTGTCGGAGTCACCTAGTGCAG”, for which the binding signal is 17900 fluorescence intensity (a.u.).

For the sequence “TTCGGAGGCGGAGGCGGTGGTGGGCTTGGTGGAGGTGGCGCGGAGTCACCTAGTGCAG”, the binding signal is 9860 fluorescence intensity (a.u.).

As to “TTTCCTCATTTATTCACCTGTCACACCATCTTTCATCATACGGAGTCACCTAGTGCAG”, the binding signal is 9590 fluorescence intensity (a.u.).

For “AATACCAAGTTTATTTCTCACCTGCATTTTAGATTCTCATCGGAGTCACCTAGTGCAG”, the binding signal is 9050 fluorescence intensity (a.u.).

On to “GGTTTGGAGGCGGAGGTGGCGCTGGAGGAGGCGGCGGTCTCGGAGTCACCTAGTGCAG”, for which the binding signal is 9970 fluorescence intensity (a.u.).
